In PubChem BioAssay (EPA / NIEHS) one finds AC50 and outcome data, which are given here for 6 compounds.

Assay [1] is described as follows: APR_HepG2_CellLoss_72hr: Apredica 72-hour HepG2 Assay for Cell Loss (AID 2282915). The conditions noted are these: high-content imaging. The method in brief: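 HepG2 cells exposed 72 h to compound at 0.39–200 uM (10 concentrations, duplicate) in 0.5% DMSO. Fixed with 3.7% formaldehyde and Hoechst 33342-stained. Imaged at 20x; nuclear count gives cell number, fitted bidirectionally versus DMSO.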

Assay [2] in a line: APR_HepG2_P-H2AX_72hr: Apredica 72-hour HepG2 Assay for H2AX Phosphorylation (AID 2282916).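 Further: phospho-histone H2A.x immunostain intensity per cell marking DNA damage.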 Conditions: imaging, actives raise or lower the signal. The method in brief: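 HepG2 human liver cells were exposed for 72 hr to compounds at 0.39–200 uM (10 concentrations, duplicate per plate) in 0.5% v/v DMSO. Fixed, permeabilized cells were immunolabeled for phospho-histone H2A.x with Hoechst 33342 and imaged by HCS fluorescence; bidirectional fit versus DMSO.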

Assay [3] is described as follows: APR_HepG2_MitoMembPot_72hr: Apredica 72-hour HepG2 Assay for Mitochondrial Membrane Potential (AID 2282917). Conditions: imaging, actives raise or lower the signal. The method in brief:
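HepG2 cells dosed 72 hr with compound at 0.39–200 uM in duplicate, 0.5% v/v DMSO final. Mitochondria stained with 250 nM MitoTracker Red CMXRos for 30 min before formaldehyde fixation, imaged by high-content fluorescence; bidirectional fit versus DMSO.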

Assay [4] can be described thus: APR_HepG2_MitoticArrest_72hr: Apredica 72-hour HepG2 Assay for Mitotic Arrest (AID 2282918). The conditions noted are these: high-content imaging, actives raise or lower the signal. The method in brief:
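HepG2 cells treated 72 h at 0.39–200 uM, 0.5% DMSO final; formaldehyde-fixed, stained with Hoechst 33342 and phospho-histone H3 antibody, imaged by high-content fluorescence; bidirectional fit versus DMSO.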

A short description of assay [5]: APR_HepG2_MicrotubuleCSK_72hr: Apredica 72-hour HepG2 Assay for Microtubule CSK Stabilty (AID 2282919). Conditions: HepG2 microtubule cytoskeleton, high-content imaging, actives raise or lower the signal. A digest of the protocol: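 HepG2 cells were exposed 72 hr to compound at 0.39–200 uM in duplicate (0.5% DMSO final), then fixed and permeabilized. Alpha-tubulin immunofluorescence was imaged by high-content microscopy, with bidirectional fitting against DMSO and taxol as positive control.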

A short description of assay [6]: APR_HepG2_P-H2AX_24hr: Apredica 24-hour HepG2 Assay for H2AX Phosphorylation (AID 2282920). The conditions noted are these: high-content imaging, actives raise or lower the signal. The method in brief:
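HepG2 cells dosed 24 h at 0.39–200 uM (10 points, duplicate, 0.5% DMSO final). Formaldehyde-fixed and permeabilized, then immunostained for phospho-H2A.x with Hoechst. Fluorescence quantified by high-content imaging, fitted bidirectionally versus DMSO.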

Assay [7] in a line: APR_HepG2_StressKinase_72hr: Apredica 72-hour HepG2 Assay for Stress Kinase (AID 2282921). Conditions: HepG2 stress kinase (phospho-c-Jun) imaging, actives raise or lower the signal. A digest of the protocol: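 Cells were exposed for 72 h to ten concentrations (0.39–200 uM, duplicate) at 0.5% v/v DMSO final, then fixed with 3.7% formaldehyde, permeabilized and immunostained for phospho-c-Jun (Cy3 secondary) with Hoechst nuclear counterstain.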

Assay [8] is described as follows: APR_HepG2_StressKinase_24hr: Apredica 24-hour HepG2 Assay for Stress Kinase (AID 2282922). Conditions: HepG2 stress kinase (phospho-c-Jun) imaging, actives raise or lower the signal. A digest of the protocol:
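HepG2 cells exposed 24 h to 0.39–200 uM compound in duplicate (0.5% v/v DMSO final). Cells fixed in 3.7% formaldehyde, permeabilized and immunostained for phospho-c-Jun; read by high-content fluorescence imaging, fitted bidirectionally against DMSO.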

A short description of assay [9]: APR_HepG2_p53Act_72hr: Apredica 72-hour HepG2 Assay for p53 Activation (AID 2282923).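 Further: average cellular p53 protein immunofluorescence intensity in HepG2 cells.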 Conditions: high-content imaging, actives raise or lower the signal. The method in brief: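 Cells were dosed for 72 hr with compounds at 0.39–200 uM in duplicate (final DMSO 0.5% v/v), then fixed in 3.7% formaldehyde, permeabilized with Triton X-100 and immunostained for p53 (Cy5) with Hoechst 33342 nuclear counterstain.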

The nature of assay [10]: APR_HepG2_MitoMass_72hr: Apredica 72-hour HepG2 Assay for Mitochondrial Mass (AID 2282924).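 Further: MitoTracker Red CMXRos stain intensity per cell imaged as mitochondrial mass.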 The conditions noted are these: high-content imaging, actives raise or lower the signal. The method in brief: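 HepG2 cells dosed 72 hr at 0.39–200 uM (0.5% DMSO), in duplicate. MitoTracker Red CMXRos 250 nM loaded 30 min before formaldehyde fixation; high-content fluorescence imaging, bidirectional fit versus DMSO.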

Assay [11] is described as follows: APR_HepG2_NuclearSize_72hr: Apredica 72-hour HepG2 Assay for Nuclear Size (AID 2282925). The conditions noted are these: high-content imaging, actives raise or lower the signal. The method in brief:
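HepG2 cells dosed 72 h at 0.39–200 uM (10 concentrations, duplicate) in 0.5% v/v DMSO final. Fixed, Hoechst 33342-stained nuclei imaged; nuclear diameter measured by automated image analysis. Bidirectional fit versus DMSO.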

A short description of assay [12]: ATG_CRE_CIS: Attagene CIS-FACTORIAL HepG2 Assay for human cAMP Responsive Element (CRE) binding protein 3 (AID 2282926). Conditions: HepG2 CRE cis-reporter, Attagene multiplexed mRNA; actives raise or lower the signal. A digest of the protocol:
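HepG2 cells transiently transfected with cis-element-driven multiple reporter transcription units; CRE reporter mRNA measured 24 h after dosing by RT-PCR, 6-FAM labelling, HpaI digestion and capillary electrophoresis. Bidirectional fit versus DMSO baseline.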

Assay [13] concerns the target CCAAT/enhancer-binding protein beta (Homo sapiens) (UniProt P17676). The assay is described as follows: ATG_C_EBP_CIS: Attagene CIS-FACTORIAL HepG2 Assay for human CCAAT/Enhancer Binding Protein (C/EBP) beta (AID 2282927). Conditions: HepG2 Attagene cis-factorial transcription factor reporter; actives raise or lower the signal. The method in brief: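 Transiently transfected HepG2 (MRTU library, endogenous TF-driven promoters); 24 h dosing; total RNA → oligo(dT) RT → PCR → 6-FAM primer extension → HpaI digest → CE; fit bidirectionally vs DMSO.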

Assay [14] can be described thus: ATG_CMV_CIS: Attagene CIS-FACTORIAL HepG2 Assay for human CMV (Internal Marker) (AID 2282928).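 Further: endpoint acts as a background internal control marker rather than a target.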 The conditions noted are these: HepG2 CMV promoter reporter, transcription factor profiling; actives raise or lower the signal. The method in brief: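 Cell system: HepG2, transiently transfected multiple reporter units under cis promoters. Exposure: 24 h. Detection: RT-PCR, FAM labeling, HpaI digestion, capillary electrophoresis. Analysis: bidirectional, DMSO baseline.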

Assay [15] in a line: ATG_DR4_LXR_CIS: Attagene CIS-FACTORIAL HepG2 Assay for human Liver X Receptor (LXR), DR4 submotif (AID 2282929). Conditions: HepG2 Attagene DR4 cis-reporter, mRNA transcription; actives raise or lower the signal. A digest of the protocol:
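Transiently transfected HepG2 liver cells; cis-regulated reporters; 24 h dosing. RT-PCR plus CE read-out of reporter mRNA. DMSO baseline, bidirectional curve fitting.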

Assay [16] in a line: ATG_AP_2_CIS: Attagene CIS-FACTORIAL HepG2 Assay for human Activator Protein 2 (AP-2) (AID 2282932). The conditions noted are these: HepG2 AP-2 cis-reporter, Attagene transcription factor profiling; actives raise or lower the signal. The method in brief:
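Multiplexed mRNA reporter assay in HepG2: cis-regulated units report endogenous factor activity after 24 h treatment. Fluorescence from capillary electrophoresis of RT-PCR products gives the signal, with DMSO as baseline.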

A short description of assay [17]: ATG_BRE_CIS: Attagene CIS-FACTORIAL HepG2 Assay for human Bone Morphogenetic Protein (BMP) Response Element (BRE) (AID 2282933). Conditions: HepG2 BMP response element reporter, Attagene transcription factor profiling; actives raise or lower the signal. The method in brief:
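A HepG2 multiplex reporter system measured inducible reporter mRNA 24 h post-dosing. Detection: RT-PCR, 6-FAM primer extension, HpaI digestion, capillary electrophoresis. Activity fitted bidirectionally relative to DMSO.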

For assay [18], the target named is Retinoic acid receptor alpha (Homo sapiens) (UniProt P10276). Nature of the assay: ATG_DR5_RAR_CIS: Attagene CIS-FACTORIAL HepG2 Assay for human Retinoic Acid Receptor Alpha (RARE), DR5 submotif (AID 2282934).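 On AC50: reporter responds to endogenous RAR alpha beta and gamma in HepG2 not RARA alone.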 Conditions: HepG2 Attagene cis-factorial RARE DR5 reporter, mRNA; actives raise or lower the signal. The method in brief: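 Read-out: DR5-driven reporter transcript measured by RT-PCR, 6-FAM primer extension, HpaI digest and capillary electrophoresis. Human HepG2 liver cells carry transiently transfected cis-element reporter constructs; dosing lasts 24 h. Gain or loss of signal fitted against DMSO baseline.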

Assay [19] has as its target Aryl hydrocarbon receptor (Homo sapiens) (UniProt P35869). The assay is described as follows: ATG_Ahr_CIS: Attagene CIS-FACTORIAL HepG2 Assay for human Aryl Hydrocarbon Receptor (Ahr) (AID 2282930). The conditions noted are these: HepG2 AhR cis-factorial reporter transcription; actives raise or lower the signal. The method in brief: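 Read-out: reporter mRNA quantified by RT-PCR with fluorescent primer extension and capillary electrophoresis. Human HepG2 liver cells carried transfected cis-promoter reporter units and were exposed to chemical for 24 h; gain or loss fitted relative to DMSO.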

Assay [20] in a line: ATG_AP_1_CIS: Attagene CIS-FACTORIAL HepG2 Assay for human Activator Protein 1 (AP-1) (AID 2282931). Conditions: HepG2 Attagene cis-factorial AP-1 reporter mRNA; actives raise or lower the signal. The method in brief:
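We transfected HepG2 cells transiently with a set of cis-regulated reporter transcription units, dosed them for 24 h, and quantified reporter mRNA via RT-PCR and capillary electrophoresis, scoring gain or loss of signal relative to DMSO.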

The source holds several records for some structures; these can differ, active in one and inactive in another. Activity calls are given as the source filed them. How the source made its calls: active means hit-call score of the fitted dose curve at least 0.9, where 1 is the maximum; inactive means score below 0.9.

Sequence of CCAAT/enhancer-binding protein beta (Homo sapiens) (P17676 whole entry, looked up): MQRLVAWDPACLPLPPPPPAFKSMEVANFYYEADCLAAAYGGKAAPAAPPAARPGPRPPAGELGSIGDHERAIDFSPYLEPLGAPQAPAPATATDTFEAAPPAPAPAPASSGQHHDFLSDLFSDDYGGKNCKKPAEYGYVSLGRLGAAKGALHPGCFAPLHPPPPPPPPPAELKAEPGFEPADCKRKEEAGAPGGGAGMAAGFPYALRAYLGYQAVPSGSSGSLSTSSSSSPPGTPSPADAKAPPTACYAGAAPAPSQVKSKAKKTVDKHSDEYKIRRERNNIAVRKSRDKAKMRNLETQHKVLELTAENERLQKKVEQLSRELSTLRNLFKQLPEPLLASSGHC
Sequence of Aryl hydrocarbon receptor (Homo sapiens) (P35869 whole entry, looked up): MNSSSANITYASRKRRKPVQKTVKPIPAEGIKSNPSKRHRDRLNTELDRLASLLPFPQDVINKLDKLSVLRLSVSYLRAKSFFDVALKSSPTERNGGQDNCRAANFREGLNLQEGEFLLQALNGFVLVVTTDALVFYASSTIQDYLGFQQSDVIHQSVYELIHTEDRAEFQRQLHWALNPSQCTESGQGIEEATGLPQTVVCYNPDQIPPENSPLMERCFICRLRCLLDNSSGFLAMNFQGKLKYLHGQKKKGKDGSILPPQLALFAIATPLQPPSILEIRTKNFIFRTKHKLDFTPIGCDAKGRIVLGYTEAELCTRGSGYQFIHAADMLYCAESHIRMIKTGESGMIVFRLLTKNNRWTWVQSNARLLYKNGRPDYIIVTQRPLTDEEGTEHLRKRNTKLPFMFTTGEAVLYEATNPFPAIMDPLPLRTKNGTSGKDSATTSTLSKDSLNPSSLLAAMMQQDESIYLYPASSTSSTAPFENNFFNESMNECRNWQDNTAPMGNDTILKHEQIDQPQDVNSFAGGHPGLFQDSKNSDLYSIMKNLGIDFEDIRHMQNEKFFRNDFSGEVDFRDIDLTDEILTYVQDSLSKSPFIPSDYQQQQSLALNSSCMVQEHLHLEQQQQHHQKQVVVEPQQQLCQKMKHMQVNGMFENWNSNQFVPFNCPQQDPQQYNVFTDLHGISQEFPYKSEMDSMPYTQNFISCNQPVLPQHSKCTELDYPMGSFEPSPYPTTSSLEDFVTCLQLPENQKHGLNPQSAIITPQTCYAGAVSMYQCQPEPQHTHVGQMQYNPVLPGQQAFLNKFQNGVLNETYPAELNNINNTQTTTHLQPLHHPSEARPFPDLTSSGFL
Sequence of Retinoic acid receptor alpha (Homo sapiens) (P10276 whole entry, looked up): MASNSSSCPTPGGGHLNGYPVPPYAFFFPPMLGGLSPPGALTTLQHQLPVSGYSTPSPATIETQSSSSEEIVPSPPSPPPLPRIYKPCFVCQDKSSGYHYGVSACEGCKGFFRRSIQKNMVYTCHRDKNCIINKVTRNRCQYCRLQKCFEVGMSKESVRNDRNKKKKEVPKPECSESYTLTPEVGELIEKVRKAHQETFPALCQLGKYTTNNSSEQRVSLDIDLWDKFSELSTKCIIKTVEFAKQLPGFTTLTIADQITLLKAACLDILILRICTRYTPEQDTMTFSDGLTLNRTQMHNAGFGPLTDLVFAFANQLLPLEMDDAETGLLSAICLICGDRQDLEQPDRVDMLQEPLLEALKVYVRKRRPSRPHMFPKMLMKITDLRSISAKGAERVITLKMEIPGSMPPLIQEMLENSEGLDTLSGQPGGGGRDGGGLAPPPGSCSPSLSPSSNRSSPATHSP

`CCCN(CCOc1c(Cl)cc(Cl)cc1Cl)C(=O)n1ccnc1`: the AC50 in assay [1] is 30.8 µM (active); in [5], 165 µM (active); in assay [14] it was 11.1 µM (active); in [17] it was 15.1 µM (active); in [18] it was 3.01 µM (active). Further, the outcome in [2], in [3], in [4], in assay [6], in [7] and in [8] was inactive. In addition, the compound was called inactive in assay [9], in [10], in [11], in [12], in assay [13] and in assay [14]. The compound was called inactive in [15], in assay [16], in assay [17] and in assay [18].
`COC(=O)c1ccccc1CS(=O)(=O)NC(=O)Nc1nc(OC)cc(OC)n1`: the outcome in [2], in [3], in assay [4], in assay [5], in [6] and in [7] was inactive. Also, the compound was called inactive in [8], in [9], in [10], in [11], in assay [12] and in assay [13]. The compound was called inactive in [14], in assay [15], in [19], in assay [20], in assay [16] and in assay [17]. The compound was called inactive in assay [18].
As to `CNC(=O)Oc1ccccc1OC(C)C`, the compound was classed as inactive in assay [1], in [2], in [3], in assay [4], in assay [5] and in [6]. For the same compound, the outcome in assay [7], in [8], in [9], in assay [10], in assay [11] and in [12] was inactive. For the same compound, the outcome in [13], in [14], in assay [15], in assay [19], in assay [16] and in assay [17] was inactive. The outcome in assay [18] was inactive.
Consider `COc1cc(OC)nc(NC(=O)NS(=O)(=O)c2cc(NC=O)ccc2C(=O)N(C)C)n1`, for which the call in assay [1], in assay [2], in assay [3], in [4], in assay [5] and in assay [6] was inactive. Also, the outcome in assay [7], in assay [8], in assay [9], in assay [10], in [11] and in assay [12] was inactive. Also, the outcome in assay [14], in [15], in [19], in assay [20], in assay [16] and in assay [17] was inactive. For the same compound, the call in assay [18] was inactive. In assay [13], the AC50 was 13.3 µM (active).
Turning to `CCC(C)(C)C(=O)OC1=C(c2ccc(Cl)cc2Cl)C(=O)OC12CCCCC2`, in assay [1], the AC50 was 133 µM (active). In addition, the result in [2], in assay [3], in [4], in assay [5], in assay [6] and in assay [7] was inactive. The call in assay [8], in assay [9], in [10], in [11], in [12] and in assay [13] was inactive. Also, the compound was classed as inactive in [14], in assay [15], in assay [19], in assay [20], in assay [16] and in assay [17]. The outcome in assay [18] was inactive.
In the case of `Cc1cc(C)nc(NC(=O)NS(=O)(=O)c2ccccc2C(=O)OC2COC2)n1`, the outcome in assay [1], in assay [2], in assay [3], in [4], in assay [5] and in assay [6] was inactive. The compound was classed as inactive in assay [7], in [8], in assay [9], in [10], in assay [11] and in assay [12]. The result in [13], in assay [14], in assay [15], in assay [19], in assay [20] and in assay [16] was inactive. Moreover, in assay [18], the call was inactive. Moreover, the AC50 in assay [17] is 91 µM (active).

The AC50 is the midpoint of the concentration-response curve, whichever way the signal moves.
